# According to PMC7819943, “Rice protein-binding microarrays: a tool to detect cis-acting elements near promoter regions in rice”:
# Over roughly 68,000 sequences, “fluorescence intensity (a.u.)” has its median near 9,100; the highest 2% begin near 16,000. This excerpt belongs to a sample that is enriched for the highest values.
# Target: OsWRKY34 (Oryza sativa, UniProt Q0JBA9 1-250)
# Test: protein-binding microarray (RPBM); PBS, 2% BSA, 51.3 ng/ul salmon testes DNA, 50 uM zinc acetate, 200 nM TF, 25 C, 1 h; high values mean tight binding
# Settings: protein: recombinant; tags: N-terminal polyhistidine and DsRed monomer fusion (pET32a); label: CyDye5-dUTP incorporated in the synthesized complementary strand; 3' TTTTT single-stranded linker to array surface; dsDNA, one strand shown
# Summary of the method: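 For the binding signal, per-feature fluorescence intensity was read in arbitrary units on an Axon 4000B scanner. Before scanning, a 2% BSA-blocked custom Agilent array made double-stranded with Cy5-dUTP was washed after 1 h at 25 °C with 200 nM protein and 50 µM zinc acetate. The proteins were Ni–NTA-purified transcription factors with N-terminal polyhistidine and DsRed fusions, expressed in E. coli BL21-CodonPlus.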
# OsWRKY34, sequence (Q0JBA9 entry or part of it): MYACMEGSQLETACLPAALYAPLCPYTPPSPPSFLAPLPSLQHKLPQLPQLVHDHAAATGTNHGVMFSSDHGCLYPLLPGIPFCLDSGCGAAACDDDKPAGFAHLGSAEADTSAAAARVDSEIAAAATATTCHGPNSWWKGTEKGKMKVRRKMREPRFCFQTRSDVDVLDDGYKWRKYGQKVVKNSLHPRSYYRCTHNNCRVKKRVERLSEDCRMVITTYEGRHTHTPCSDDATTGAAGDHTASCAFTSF
row,Sequence,binding signal
1,CCCAGGTAGGATATGTGTATGTGTTTATATGGGTGAGTCTCGGAGTCACCTAGTGCAG,9300 fluorescence intensity (a.u.)
2,CTGGCACTTGGCACTTGGTTAATTCCACTCACTCATCACTCGGAGTCACCTAGTGCAG,8260 fluorescence intensity (a.u.)
3,CGGTTGACTTTTTTTTTCTAATAAGCCAAAACGGCTTATTCGGAGTCACCTAGTGCAG,18800 fluorescence intensity (a.u.)
4,TCGTTCGTTGGTTTGTTTTTTTTTTCTTTTCTCGCGTACACGGAGTCACCTAGTGCAG,11600 fluorescence intensity (a.u.)
5,AATCTTTTATACATATAATCCCTCCGTTTCTAAATATTTACGGAGTCACCTAGTGCAG,8110 fluorescence intensity (a.u.)
6,GCAGCAGGGAGGTGGGGCGCAGGAGGAAGAAGAAGAGGGACGGAGTCACCTAGTGCAG,13300 fluorescence intensity (a.u.)
7,GGAGGGCGGGCTGTTATATTCTTCACACCTTGCATGTAAGCGGAGTCACCTAGTGCAG,18700 fluorescence intensity (a.u.)
8,CCGTTGACTTTTTAACTAATGTTTAACCATTCATTTTATTCGGAGTCACCTAGTGCAG,28900 fluorescence intensity (a.u.)
9,GGGGAGGTTGCTGCTGCTGCTGGGCGGGTGGGCGGAGGGGCGGAGTCACCTAGTGCAG,28100 fluorescence intensity (a.u.)
10,AACTTTACAATTTTTTTATGTCATCCATGTCACATGTTTTCGGAGTCACCTAGTGCAG,9030 fluorescence intensity (a.u.)
11,GGCGGCGGCGGCAGGGGCGGCGGAGGGTTGGCGGCGGCGGCGGAGTCACCTAGTGCAG,11000 fluorescence intensity (a.u.)
12,ACCCACTTTCGACTCCATGAATTTCATCACATTTGTTTTACGGAGTCACCTAGTGCAG,18600 fluorescence intensity (a.u.)
13,CGGGGAGGAGGGAGGAATAAATACGTCCTAGTCGATCAGCCGGAGTCACCTAGTGCAG,8150 fluorescence intensity (a.u.)
14,ACACATAAACTTCTAACTTTTCCGTCACATCGTTCCAATTCGGAGTCACCTAGTGCAG,8380 fluorescence intensity (a.u.)
15,GACTTTTCGGTTCTTAAGCTGACTTATAATTAGTCTAAACCGGAGTCACCTAGTGCAG,8630 fluorescence intensity (a.u.)
16,GCTTGCCAACTTGTCCCAAATTTCCTTCGGCGTTTTTTCACGGAGTCACCTAGTGCAG,10800 fluorescence intensity (a.u.)
17,TTTTCTCTGTTTACTTTTTTTTTATTATTTTTTTGCGCCGCGGAGTCACCTAGTGCAG,8240 fluorescence intensity (a.u.)
18,TGTTTGACACCGTTGACTTTTTAGCACATGTTTGACCGTTCGGAGTCACCTAGTGCAG,38000 fluorescence intensity (a.u.)
19,ATAAAATAGTTGACTGGCTATCTTCTACTCCACTTGGTATCGGAGTCACCTAGTGCAG,8860 fluorescence intensity (a.u.)
20,ATATATATATATATATATATATATATATATATGCAGCATGCGGAGTCACCTAGTGCAG,13100 fluorescence intensity (a.u.)
21,TGCCTCTGTTACCACACTCTCACCTTGCTTAATAAATGCTCGGAGTCACCTAGTGCAG,9800 fluorescence intensity (a.u.)

row,Sequence,binding signal
1,ATTTGTTCCCATCCATCTCGGCCCTGTCGCCATTGTGCCACGGAGTCACCTAGTGCAG,9450 fluorescence intensity (a.u.)
2,GCGTCTGGGGCCTCGGGCGGCGCGCGCGGGGAGGGGCGTGCGGAGTCACCTAGTGCAG,10500 fluorescence intensity (a.u.)
3,GGGATGGATGGAGGCGGCGGTGCTGAGGTGGTGGGACTGTCGGAGTCACCTAGTGCAG,8460 fluorescence intensity (a.u.)
4,ATTTTTTTTAAAAGTAGTTCTTCTGTTTCATATTATAATACGGAGTCACCTAGTGCAG,9230 fluorescence intensity (a.u.)
5,CTAGCCCGTTAACATTACTGTTCATCTCCCTATCCGTCTCCGGAGTCACCTAGTGCAG,9570 fluorescence intensity (a.u.)
6,AGCTTAACACGCGCCACTTGCCCCTATTTAGCCGCGCCATCGGAGTCACCTAGTGCAG,9920 fluorescence intensity (a.u.)
7,ACCACCACCACCACCGCCCGCCAAGCGCGGCCCGCCCGACCGGAGTCACCTAGTGCAG,8720 fluorescence intensity (a.u.)
8,GGAAAAGAACACCGGTCCATTTTGCAACTATTGTGAAGTTCGGAGTCACCTAGTGCAG,8220 fluorescence intensity (a.u.)
9,CTACTTGTGCTGTGTCTTTGTTTTTCTTTCACATTTCTAGCGGAGTCACCTAGTGCAG,14300 fluorescence intensity (a.u.)
10,ACTGTTCGTTTTTCCACTTAAGTTCTGCTTGGTTTTTTTTCGGAGTCACCTAGTGCAG,16600 fluorescence intensity (a.u.)
11,CCCCAGCCCAGTTGGGCCCAAACTGTCCATTCCAGCCATCCGGAGTCACCTAGTGCAG,8330 fluorescence intensity (a.u.)
12,GCACAGTGGGAGGCCCGCGTTCTTTTTTTTTCGCCGGTTTCGGAGTCACCTAGTGCAG,10000 fluorescence intensity (a.u.)
13,AGGTCTTTTTCACGTCGCAACCATGGCTTCAAATTTTGCTCGGAGTCACCTAGTGCAG,11900 fluorescence intensity (a.u.)
14,GAGAACCTAATTGTGAGGCTCCTAGTTACACGACAAATCACGGAGTCACCTAGTGCAG,56300 fluorescence intensity (a.u.)
15,GACGGCGACCGAAGGGGACAAGGAGGCGGGGCGGGGCGGCCGGAGTCACCTAGTGCAG,14000 fluorescence intensity (a.u.)
16,CGATCCCACCGACTCCCGGCCACCTCTGCTTCCCCGGCGACGGAGTCACCTAGTGCAG,9140 fluorescence intensity (a.u.)
17,ATCATCCCATCCCATCTCATCCGTCCATCCGCCAACTCATCGGAGTCACCTAGTGCAG,12300 fluorescence intensity (a.u.)
18,TTCCTTTTGTCCTCCATGCTCTCTGTATGTCGGTATTTTACGGAGTCACCTAGTGCAG,10500 fluorescence intensity (a.u.)
19,TGGCATTTTTTTTTTTGGAATTGAGCACTTGTTAATGTCACGGAGTCACCTAGTGCAG,8110 fluorescence intensity (a.u.)
20,GGTGGCGGGGCATCTCGCCGCCGACGGCTCGAGGAGGAAACGGAGTCACCTAGTGCAG,18400 fluorescence intensity (a.u.)
21,GTATGACTTCTCCGTTTTTATATTTGCACTAATTTTTTAACGGAGTCACCTAGTGCAG,11200 fluorescence intensity (a.u.)

row,Sequence,binding signal
1,TATTCTGTTGTATTATGATATTATATATATTTTTCTTCGACGGAGTCACCTAGTGCAG,8980 fluorescence intensity (a.u.)
2,TCACCGATTCACTCTCCTAGTCCTAGAGTCCTGGTCCATCCGGAGTCACCTAGTGCAG,8440 fluorescence intensity (a.u.)
3,CCCGCACCGCAACACGCACACCCACGCGCACGCACAAACCCGGAGTCACCTAGTGCAG,8060 fluorescence intensity (a.u.)
4,TTCCGCGTCAACCACCACCGCGCCGGCGTGCGCCTCCGCGCGGAGTCACCTAGTGCAG,10300 fluorescence intensity (a.u.)
5,TGTATGATGCCTTTAACTTTTTAACCAACGTTTAATGTTTCGGAGTCACCTAGTGCAG,9010 fluorescence intensity (a.u.)
6,CCCGGCGGCCCGATCACCACCTGCCCGAACACCATCCTCCCGGAGTCACCTAGTGCAG,8530 fluorescence intensity (a.u.)
7,AATGTATGACGCCGTTGACTTTTTAACAAATATTTGACATCGGAGTCACCTAGTGCAG,20300 fluorescence intensity (a.u.)
8,GGGTGGTCCTGCTTCTACCTTGTATACAAAACATTTCTTCCGGAGTCACCTAGTGCAG,17000 fluorescence intensity (a.u.)
9,GGTTTTGTGATTTTGACACCCATTCAGGTTCGTTGTTTTTCGGAGTCACCTAGTGCAG,11900 fluorescence intensity (a.u.)
10,TCTGTTGTGCTCTTTCGTGTGATAGATCGATTTTTTGATTCGGAGTCACCTAGTGCAG,10600 fluorescence intensity (a.u.)
11,ACAATGTGACCCTATGTACAATTTACTCATATATTTTTATCGGAGTCACCTAGTGCAG,9570 fluorescence intensity (a.u.)
12,TTTTCCTTAGTCAAAGTTATATATGTTTGACTAAATTTATCGGAGTCACCTAGTGCAG,18000 fluorescence intensity (a.u.)
13,CACGCTTCGTCGTCGGATCGGGACGCCTTGCTGCCTCTGCCGGAGTCACCTAGTGCAG,8170 fluorescence intensity (a.u.)
14,CACCATTGGGATGGGTGCCTATTTCTTGGAGACCGTTGACCGGAGTCACCTAGTGCAG,17300 fluorescence intensity (a.u.)
15,GTCGCTTGTCGTTGTTGCCCTGAACTGTTGGTGCTGGTTCCGGAGTCACCTAGTGCAG,9320 fluorescence intensity (a.u.)
16,AATGTTAACGGTGCATGTGGTTGGTTGATTTGATTAGTGACGGAGTCACCTAGTGCAG,15300 fluorescence intensity (a.u.)
17,AAACGCTATTGACTTTTTTTATAAATGTATGACCATTCGTCGGAGTCACCTAGTGCAG,10400 fluorescence intensity (a.u.)
18,AGTTTTTTCCTTTTAATCTCCGACTTCACCGGGTTTTTTCCGGAGTCACCTAGTGCAG,8260 fluorescence intensity (a.u.)
19,CGGTGTTGGGATCGGGTTTGGAGGTGGTAAGGGTGGTGGTCGGAGTCACCTAGTGCAG,10600 fluorescence intensity (a.u.)
20,GGTAAAATATGTGCTAAAAAGTCAACGGTGTCAAACATTTCGGAGTCACCTAGTGCAG,14400 fluorescence intensity (a.u.)
21,GACTACTGAATGTGCTATTCTTGGCCTTTTCTATAGATAACGGAGTCACCTAGTGCAG,9960 fluorescence intensity (a.u.)

row,Sequence,binding signal
1,TCCTCTGGCTTTCTTTTCCCATTTCGTCTCTTGTTTGTTTCGGAGTCACCTAGTGCAG,9160 fluorescence intensity (a.u.)
2,ACATGTGGAGGGAACAGGGCGTGGAATCAAGGGTCGGGATCGGAGTCACCTAGTGCAG,8290 fluorescence intensity (a.u.)
3,ACCAGCTTTCTTTCTCGTGCTTTCCTCTTCTTCTTTTTTTCGGAGTCACCTAGTGCAG,10900 fluorescence intensity (a.u.)
4,CGGAGAGGGAGGGGAGCTAGGGTTTTTCGGGGCGGGGATGCGGAGTCACCTAGTGCAG,27600 fluorescence intensity (a.u.)
5,TCAAAATGTTTAACGCCGTTGACTTTTTAGCACATTTTTGCGGAGTCACCTAGTGCAG,33000 fluorescence intensity (a.u.)
6,TGGGTTTGTGGGTTATGTTTCGGTGCGTGCCGATAGTATACGGAGTCACCTAGTGCAG,14300 fluorescence intensity (a.u.)
7,TGTGGTGGAGGCCGGCTGGGTTCTCTTGGGGTTTGGCCGGCGGAGTCACCTAGTGCAG,10400 fluorescence intensity (a.u.)
8,ACCGACCTACTTAATTGCCTCCTGCCAAAATGACCCTTTACGGAGTCACCTAGTGCAG,9140 fluorescence intensity (a.u.)
9,CCTCCGTCCCTAAATATTCGACGCCGTTGACTTTTTTAAACGGAGTCACCTAGTGCAG,21700 fluorescence intensity (a.u.)
10,TGGTTCTTTGATCTTTTAATTTTGTTTGTTTGTTTGTTTTCGGAGTCACCTAGTGCAG,12800 fluorescence intensity (a.u.)
11,TTTGTGTCACTTTTAAACATGTTCACGTCATTATTTTAGTCGGAGTCACCTAGTGCAG,9290 fluorescence intensity (a.u.)
12,GACTTTTTAGCACATTTTTGACCGTTCATCTTATTCAAAACGGAGTCACCTAGTGCAG,8780 fluorescence intensity (a.u.)
13,GTTAGCTTCTACATTTCTCGTTTCTGCTGAAAATAGTGGACGGAGTCACCTAGTGCAG,9540 fluorescence intensity (a.u.)
14,TTTATACTCCTTCTGTTTCATATTATTTTTTTCTACTAGTCGGAGTCACCTAGTGCAG,8860 fluorescence intensity (a.u.)
15,GTGTAGGAGTAGTTAGGGTTGTTGCTTGTTGGAGGGAAAACGGAGTCACCTAGTGCAG,9460 fluorescence intensity (a.u.)
16,AGTCAACAGGGAGGGTAAAATAAGAAAGCAACAGCAAGAGCGGAGTCACCTAGTGCAG,9730 fluorescence intensity (a.u.)
17,ACAATTCACAAACGAACCTCTGCTGTTAGCCGCCTCTTTCCGGAGTCACCTAGTGCAG,8190 fluorescence intensity (a.u.)
18,TGTATGTGTGGTGTGTGTTCATGTGCATCCTGAATTTTACCGGAGTCACCTAGTGCAG,14200 fluorescence intensity (a.u.)
19,ACTGGTTTTACACATTATGTGGGCTAACTTAATACTCCTTCGGAGTCACCTAGTGCAG,8040 fluorescence intensity (a.u.)
20,CGTTTCTCTTTCTTTCTTCCCTTCGGTTTCTCCTCCTCTCCGGAGTCACCTAGTGCAG,10600 fluorescence intensity (a.u.)
21,CAGCACCAACGTTCTCTTCGGCCGATTCGGCGATTGCATCCGGAGTCACCTAGTGCAG,8930 fluorescence intensity (a.u.)
